Results reported in PubChem BioAssay (EPA / NIEHS).
Active and inactive are the calls of the source. The calls were made as follows: active = hit-call score of the fitted dose curve at least 0.9, where 1 is the maximum; inactive = score below 0.9.

Tests used:
[1] = ATG_CMV_CIS: Attagene CIS-FACTORIAL HepG2 Assay for human CMV (Internal Marker) (AID 2282928); settings: HepG2 CMV promoter reporter, transcription factor profiling; actives raise or lower the signal;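 also: endpoint acts as a background internal control marker rather than a target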
Procedure, shortened: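 Bidirectional fits against DMSO are applied to reporter mRNA, read by RT-PCR with capillary electrophoresis, from HepG2 cells exposed 24 h. The endpoint serves as an internal CMV background marker within the cis-factorial reporter panel.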

[2] = ATG_AP_1_CIS: Attagene CIS-FACTORIAL HepG2 Assay for human Activator Protein 1 (AP-1) (AID 2282931); settings: HepG2 Attagene cis-factorial AP-1 reporter mRNA; actives raise or lower the signal
Procedure, shortened: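 After 24 h incubation with test chemical, RNA from transfected HepG2 cells was reverse-transcribed, amplified, fluorescently labelled and digested before capillary electrophoresis. Reporters were driven by cis-regulatory promoters; activity fitted bidirectionally versus DMSO.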

[3] = ATG_AP_2_CIS: Attagene CIS-FACTORIAL HepG2 Assay for human Activator Protein 2 (AP-2) (AID 2282932); settings: HepG2 AP-2 cis-reporter, Attagene transcription factor profiling; actives raise or lower the signal
Procedure, shortened: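 Cells (HepG2) transfected with promoter-driven reporter constructs, treated 24 h. Total RNA reverse-transcribed, reporter cDNA PCR-amplified, FAM-labelled by primer extension, digested, resolved by capillary electrophoresis. Activity fitted both directions versus DMSO.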

[4] = ATG_BRE_CIS: Attagene CIS-FACTORIAL HepG2 Assay for human Bone Morphogenetic Protein (BMP) Response Element (BRE) (AID 2282933); settings: HepG2 BMP response element reporter, Attagene transcription factor profiling; actives raise or lower the signal
Procedure, shortened: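 After a 24 h chemical treatment, transiently transfected HepG2 cells were lysed for RNA; reporter transcripts were quantified by fluorescent RT-PCR and capillary electrophoresis, normalised to DMSO.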

[5] = molecular target: Retinoic acid receptor alpha (Homo sapiens) (UniProt P10276); test: ATG_DR5_RAR_CIS: Attagene CIS-FACTORIAL HepG2 Assay for human Retinoic Acid Receptor Alpha (RARE), DR5 submotif (AID 2282934); settings: HepG2 Attagene cis-factorial RARE DR5 reporter, mRNA; actives raise or lower the signal;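 as to AC50: reporter responds to endogenous RAR alpha beta and gamma in HepG2 not RARA alone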
Chain of Retinoic acid receptor alpha (Homo sapiens) (P10276 whole entry, looked up): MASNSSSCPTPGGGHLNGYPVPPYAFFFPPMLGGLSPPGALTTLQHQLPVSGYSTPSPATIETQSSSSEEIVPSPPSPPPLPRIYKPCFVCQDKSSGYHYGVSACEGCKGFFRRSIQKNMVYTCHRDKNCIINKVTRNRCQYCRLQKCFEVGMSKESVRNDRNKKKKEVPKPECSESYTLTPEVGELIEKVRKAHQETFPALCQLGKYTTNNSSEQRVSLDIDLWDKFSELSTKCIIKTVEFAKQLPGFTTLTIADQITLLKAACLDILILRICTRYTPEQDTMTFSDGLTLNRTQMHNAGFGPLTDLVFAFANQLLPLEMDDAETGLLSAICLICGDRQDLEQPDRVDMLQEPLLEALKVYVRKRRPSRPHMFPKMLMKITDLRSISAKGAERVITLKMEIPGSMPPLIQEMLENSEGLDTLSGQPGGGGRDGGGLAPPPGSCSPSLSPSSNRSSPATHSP
Procedure, shortened: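 HepG2 cells transiently transfected with multiplexed reporter units under cis (DR5 RARE) promoters, so endogenous transcription factor activity is measured. After 24 h compound exposure, reporter mRNA is quantified by RT-PCR with fluorescent labelling and capillary electrophoresis; bidirectional fitting versus DMSO.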

[6] = molecular target: Transcription factor E2F1 (Homo sapiens) (UniProt Q01094); test: ATG_E2F_CIS: Attagene CIS-FACTORIAL HepG2 Assay for human E2F Transcription Factor 1 (AID 2282935); settings: HepG2 Attagene cis-reporter, E2F reporter RNA transcripts; actives raise or lower the signal
Chain of Transcription factor E2F1 (Homo sapiens) (Q01094 whole entry, looked up): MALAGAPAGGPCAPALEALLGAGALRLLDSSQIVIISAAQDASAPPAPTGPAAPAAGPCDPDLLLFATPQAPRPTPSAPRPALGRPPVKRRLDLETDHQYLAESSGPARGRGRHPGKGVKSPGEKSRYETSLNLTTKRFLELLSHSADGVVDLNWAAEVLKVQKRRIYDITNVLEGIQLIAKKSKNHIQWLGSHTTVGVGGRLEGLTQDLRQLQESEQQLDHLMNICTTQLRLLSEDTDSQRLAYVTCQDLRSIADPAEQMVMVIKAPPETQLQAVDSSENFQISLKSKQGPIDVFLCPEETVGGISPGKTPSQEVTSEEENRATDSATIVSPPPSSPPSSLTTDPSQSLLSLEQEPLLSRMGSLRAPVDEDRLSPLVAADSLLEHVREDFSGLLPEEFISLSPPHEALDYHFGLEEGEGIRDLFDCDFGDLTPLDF
Procedure, shortened: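 First, HepG2 cells were transfected with reporter transcription units. Next, they were dosed for 24 h. Then RNA was isolated, converted to cDNA, PCR-amplified, FAM-labeled, HpaI-digested and analyzed by capillary electrophoresis.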

[7] = ATG_E_Box_CIS: Attagene CIS-FACTORIAL HepG2 Assay for human Enhancer Box (E-box) (AID 2282936); settings: HepG2 E-box cis-reporter transcription, actives raise or lower the signal
Procedure, shortened: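 Endogenous transcription factor activity was sensed in human HepG2 liver cells through transfected cis-promoter reporter units. After 24 h of dosing, total RNA was reverse-transcribed and reporter cDNA resolved by capillary electrophoresis.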

[8] = ATG_M_61_CIS: Attagene CIS-FACTORIAL HepG2 Assay for M61 Transcription Factor (Internal Marker) (AID 2282937); settings: HepG2 Attagene CIS-FACTORIAL M61 internal marker reporter; actives raise or lower the signal
Procedure, shortened: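 Using transiently transfected HepG2 liver cells, reporter transcript levels were assessed 24 h post-dosing by RT-PCR and capillary electrophoresis. Changes in either direction were fitted relative to DMSO controls.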

[9] = ATG_EGR_CIS: Attagene CIS-FACTORIAL HepG2 Assay for human Early Growth Response 1 (EGR1) (AID 2282938); settings: HepG2 Attagene CIS-FACTORIAL EGR reporter mRNA; actives raise or lower the signal
Procedure, shortened: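 Fluorescent capillary-electrophoresis signal of reporter cDNA fragments serves as read-out. HepG2 cells bear transiently transfected cis-promoter reporter units and are exposed 24 h; gain- or loss-of-signal is fitted against DMSO.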

[10] = ATG_Ets_CIS: Attagene CIS-FACTORIAL HepG2 Assay for human Erythroblast Transformation Specific (ETS) (AID 2282941); settings: HepG2 ETS cis-reporter transcription, actives raise or lower the signal
Procedure, shortened: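 Endogenous transcription factor activity read as reporter mRNA via RT-PCR and capillary electrophoresis, with gain or loss fitted bidirectionally against DMSO. Human HepG2 liver cells, transiently transfected CIS reporter constructs, 24 h exposure.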

[11] = molecular target: Hepatocyte nuclear factor 3-beta (Homo sapiens) (UniProt Q9Y261); test: ATG_FoxA2_CIS: Attagene CIS-FACTORIAL HepG2 Assay for human Forkhead box A2 (FOXA2) (AID 2282942); settings: HepG2 cis-reporter transcription factor activity, 24 h; actives raise or lower the signal
Chain of Hepatocyte nuclear factor 3-beta (Homo sapiens) (Q9Y261 whole entry, looked up, the tested form may be a part): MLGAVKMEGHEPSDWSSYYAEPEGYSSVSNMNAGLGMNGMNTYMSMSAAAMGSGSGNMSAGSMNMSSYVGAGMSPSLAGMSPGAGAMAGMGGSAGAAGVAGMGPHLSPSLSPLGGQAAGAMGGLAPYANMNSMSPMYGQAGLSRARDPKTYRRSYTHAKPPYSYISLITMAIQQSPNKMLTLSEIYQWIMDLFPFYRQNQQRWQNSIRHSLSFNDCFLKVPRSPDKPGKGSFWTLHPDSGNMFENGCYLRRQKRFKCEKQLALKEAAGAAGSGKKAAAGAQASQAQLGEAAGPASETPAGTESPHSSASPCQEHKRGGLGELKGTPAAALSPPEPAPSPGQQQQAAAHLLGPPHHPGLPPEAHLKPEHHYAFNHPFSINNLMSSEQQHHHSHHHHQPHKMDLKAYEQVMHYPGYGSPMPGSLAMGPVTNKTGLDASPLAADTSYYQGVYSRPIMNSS
Procedure, shortened: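 Fluorescence signal of reporter cDNA fragments, separated by capillary electrophoresis, reflects endogenous transcription factor activity in transfected HepG2 after 24 h. Both increases and decreases fitted against DMSO.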

[12] = ATG_GATA_CIS: Attagene CIS-FACTORIAL HepG2 Assay for human GATA Binding Protein (AID 2282944); settings: HepG2 GATA cis-element reporter, Attagene multiplex mRNA; actives raise or lower the signal
Procedure, shortened: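 Measures endogenous transcription factor-driven reporter mRNA in HepG2 cells transiently carrying cis-regulated constructs. 24 h dosing; RNA via oligo(dT) reverse transcription, PCR, HpaI digestion, capillary electrophoresis; fitted relative to DMSO.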

[13] = ATG_GLI_CIS: Attagene CIS-FACTORIAL HepG2 Assay for human Zinc Finger Protein GLI1 (AID 2282945); settings: HepG2, Attagene cis-factorial reporter mRNA, GLI element; actives raise or lower the signal
Procedure, shortened: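 HepG2 cells transiently transfected with cis-promoter multiplexed reporter units report endogenous transcription factor activity. After 24 h chemical exposure, reporter mRNA was quantified by RT-PCR, 6-FAM labelling, HpaI digestion and capillary electrophoresis, with bidirectional fitting against DMSO.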

[14] = ATG_GRE_CIS: Attagene CIS-FACTORIAL HepG2 Assay for human Glucocorticoid Response Elements (GRE) (AID 2282947); settings: HepG2 GRE cis-reporter, Attagene multiplex mRNA; actives raise or lower the signal
Procedure, shortened: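 Cells (HepG2) bearing transfected cis-promoter reporter transcription units were treated with chemical for 24 hours. Reporter mRNA was measured via RT-PCR with capillary electrophoresis, and activity was fitted in both directions relative to DMSO.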

[15] = molecular target: Aryl hydrocarbon receptor (Homo sapiens) (UniProt P35869); test: ATG_Ahr_CIS: Attagene CIS-FACTORIAL HepG2 Assay for human Aryl Hydrocarbon Receptor (Ahr) (AID 2282930); settings: HepG2 AhR cis-factorial reporter transcription; actives raise or lower the signal
Chain of Aryl hydrocarbon receptor (Homo sapiens) (P35869 whole entry, looked up): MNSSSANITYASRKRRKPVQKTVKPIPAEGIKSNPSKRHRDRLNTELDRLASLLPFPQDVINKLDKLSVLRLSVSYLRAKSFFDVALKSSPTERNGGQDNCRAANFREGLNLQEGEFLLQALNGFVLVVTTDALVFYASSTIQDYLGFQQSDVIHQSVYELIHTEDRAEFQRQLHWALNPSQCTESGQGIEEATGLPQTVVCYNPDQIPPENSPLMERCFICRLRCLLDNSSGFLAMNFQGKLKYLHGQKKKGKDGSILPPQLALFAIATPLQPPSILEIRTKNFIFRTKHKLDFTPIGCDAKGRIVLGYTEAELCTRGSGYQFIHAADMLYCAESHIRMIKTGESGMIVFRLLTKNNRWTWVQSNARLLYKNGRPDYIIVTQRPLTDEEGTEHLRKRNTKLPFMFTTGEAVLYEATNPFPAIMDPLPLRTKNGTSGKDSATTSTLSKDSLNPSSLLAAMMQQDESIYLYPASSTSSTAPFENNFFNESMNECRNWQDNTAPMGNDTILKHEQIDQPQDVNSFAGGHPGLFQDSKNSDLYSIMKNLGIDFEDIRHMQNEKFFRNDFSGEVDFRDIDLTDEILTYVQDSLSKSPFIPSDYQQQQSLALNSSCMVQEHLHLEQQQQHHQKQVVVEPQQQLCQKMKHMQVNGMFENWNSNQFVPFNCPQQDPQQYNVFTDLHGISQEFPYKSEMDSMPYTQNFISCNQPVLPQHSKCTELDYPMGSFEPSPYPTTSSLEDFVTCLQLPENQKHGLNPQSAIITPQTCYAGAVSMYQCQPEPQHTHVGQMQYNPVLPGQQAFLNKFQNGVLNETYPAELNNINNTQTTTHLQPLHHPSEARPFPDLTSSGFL
Procedure, shortened: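 HepG2 cells transiently transfected with cis-element-driven multiplexed reporter transcription units; endogenous transcription factor activity measured as reporter mRNA 24 h after dosing. RT-PCR, 6-FAM labelling, HpaI digestion, capillary electrophoresis; bidirectional fitting versus DMSO baseline.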

[16] = ATG_M_19_CIS: Attagene CIS-FACTORIAL HepG2 Assay for M19 Transcription Factor (Internal Marker) (AID 2282939); settings: HepG2 Attagene CIS-FACTORIAL M19 internal marker reporter; actives raise or lower the signal
Procedure, shortened: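 In this multiplexed cell assay, transiently transfected HepG2 reporter units report endogenous transcription-factor activity; after 24 hours of treatment, labelled reporter cDNA fragments are quantified by capillary electrophoresis and fitted bidirectionally against DMSO.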

[17] = ATG_ERE_CIS: Attagene CIS-FACTORIAL HepG2 Assay for Estrogen Response Element (ERE) (AID 2282940); settings: HepG2 ERE cis-reporter, Attagene RNA transcript; actives raise or lower the signal
Procedure, shortened: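 Measuring endogenous transcription factor output, the assay doses transfected HepG2 cells for 24 hours and quantifies reporter transcripts by fluorescent RT-PCR and capillary electrophoresis, with DMSO as baseline.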

[18] = ATG_FoxO_CIS: Attagene CIS-FACTORIAL HepG2 Assay for human Forkhead box O (FoxO) (AID 2282943); settings: HepG2 Attagene cis-reporter, FoxO element, mRNA; actives raise or lower the signal
Procedure, shortened: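 HepG2 cells transiently transfected with cis-promoter-driven multiple reporter transcription units; 24 h after chemical dosing, reporter mRNA quantified by RT-PCR, fluorescent primer extension, HpaI digestion and capillary electrophoresis. Bidirectional fitting versus DMSO baseline.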

| SMILES | outcome [1] | outcome [2] | outcome [3] | outcome [4] | AC50 [5] | outcome [6] | outcome [7] | outcome [8] | outcome [9] | outcome [10] | outcome [11] | outcome [12] | outcome [13] | outcome [14] | outcome [15] | outcome [5] | outcome [16] | outcome [17] | AC50 [4] | outcome [18] |
| --- | --- | --- | --- | --- | --- | --- | --- | --- | --- | --- | --- | --- | --- | --- | --- | --- | --- | --- | --- | --- |
| CCCCCCCCCCCCc1cccc(S(=O)(=O)O)c1 | inactive | inactive | inactive | inactive | 39.8 µM (active) | inactive | inactive | inactive | inactive | inactive | inactive | inactive | inactive | inactive | – | – | – | – | – | – |
| CCCCN(CCCC)C(=S)[S-].CCCCN(CCCC)C(=S)[S-].[Ni+2] | inactive | inactive | inactive | inactive | – | inactive | inactive | inactive | inactive | inactive | inactive | inactive | inactive | inactive | inactive | inactive | inactive | inactive | – | – |
| CC(O)(CS(=O)(=O)c1ccc(F)cc1)C(=O)Nc1ccc(C#N)c(C(F)(F)F)c1 (centres undefined) | inactive | inactive | inactive | – | – | inactive | inactive | inactive | inactive | inactive | inactive | inactive | inactive | inactive | inactive | inactive | inactive | inactive | 98.5 µM (active) | inactive |
| CCCCCCCCCCCCBr | inactive | inactive | inactive | inactive | – | inactive | inactive | inactive | inactive | inactive | inactive | inactive | inactive | inactive | inactive | inactive | inactive | inactive | – | inactive |
| CCN(CC)C(=O)C(Cl)=C(C)OP(=O)(OC)OC | inactive | inactive | inactive | inactive | – | inactive | inactive | inactive | inactive | inactive | inactive | inactive | inactive | – | inactive | inactive | inactive | inactive | – | inactive |
| CCCCOC(=O)COC(=O)c1ccccc1C(=O)OCCCC | inactive | inactive | – | inactive | – | inactive | inactive | inactive | inactive | inactive | inactive | inactive | inactive | inactive | inactive | inactive | inactive | – | – | inactive |
| N#Cc1ccc(Cl)cc1 | inactive | inactive | inactive | inactive | – | inactive | inactive | inactive | inactive | inactive | inactive | inactive | inactive | inactive | inactive | inactive | inactive | inactive | – | inactive |
| CCNc1nc(NCC)nc(SC)n1 | inactive | inactive | inactive | inactive | – | inactive | inactive | inactive | inactive | inactive | inactive | inactive | inactive | inactive | inactive | inactive | inactive | – | – | – |
